Data on six compounds can be found in PubChem BioAssay.

Active and inactive are the calls of the source.

The target in one assay is Albumin (Bos taurus) (UniProt P02769). Briefly: compounds binding labelled BSA control protein – biochemical, small-molecule microarray, Alexa647 label, 635/667 nm fluorescence, artefact control for SMM control protein annotation, profiling panel (AID 1118).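 Also: score merges 667 nm emission intensity and signal-to-noise per printed compound spot.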 Conditions: BSA-A647 binding, fluorescence 635 nm, higher = more signal.
Sequence of Albumin (Bos taurus) (P02769 whole entry, looked up): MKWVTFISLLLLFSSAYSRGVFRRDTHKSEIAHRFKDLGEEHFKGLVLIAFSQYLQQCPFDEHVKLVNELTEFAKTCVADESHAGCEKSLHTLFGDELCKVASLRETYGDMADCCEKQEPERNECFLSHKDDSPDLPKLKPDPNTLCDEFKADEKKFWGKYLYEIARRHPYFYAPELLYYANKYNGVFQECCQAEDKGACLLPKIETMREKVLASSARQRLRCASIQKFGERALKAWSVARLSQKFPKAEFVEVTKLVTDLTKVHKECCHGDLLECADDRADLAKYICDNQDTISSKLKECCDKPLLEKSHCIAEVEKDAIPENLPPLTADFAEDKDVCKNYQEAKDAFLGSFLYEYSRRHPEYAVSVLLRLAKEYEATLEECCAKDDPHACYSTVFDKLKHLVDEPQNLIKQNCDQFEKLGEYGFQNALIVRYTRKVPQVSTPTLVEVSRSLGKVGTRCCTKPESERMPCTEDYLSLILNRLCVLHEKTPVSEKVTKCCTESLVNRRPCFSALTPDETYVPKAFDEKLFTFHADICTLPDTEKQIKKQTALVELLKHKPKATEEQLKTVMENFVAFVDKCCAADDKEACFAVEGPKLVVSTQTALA
Assay [1] can be described thus: probe aXIP binding to arrayed compounds – biochemical, NeuroSMM set, 635/667 nm fluorescence, primary screen (AID 1119).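 Also: probe is the protein aXip251-270 applied at 1 µg/mL to compound-printed slides; binding of probe to printed compounds measured as 667 nm fluorescence plus signal to noise.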 Conditions: small-molecule microarray, higher = more signal, called active from +8 up or from −8 down.
Assay [2] can be described thus: probe aNOTCH3 binding on compound microarray – biochemical, small-molecule microarray, 635/667 nm fluorescence, primary screen (AID 1120).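 Also: probe is a biotin-tagged antibody raised against NOTCH3 rather than NOTCH3 protein; score merges spot fluorescence near 667 nm with spot signal to noise.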 Particulars: higher = more signal.
Assay [3] can be described thus: probe aNOTCH2 binding on compound microarray – biochemical, small-molecule microarray, 635/667 nm fluorescence, primary screen (AID 1121).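 Also: score merges feature fluorescence read at 667 nm with its signal to noise.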 Particulars: higher = more signal.
Assay [4] has as its target Carbonic anhydrase 2 (Homo sapiens) (UniProt P00918). Briefly: compounds binding carbonic anhydrase 2 – biochemical, small-molecule microarray, Alexa647-labelled CAII, profiling panel (AID 1122). Particulars: CAII-A647 binding fluorescence, higher = more signal.
Assay [5] can be described thus: COS7 lysate on small-molecule microarray, probe aHis, 635 nm (AID 1123).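 Also: z-score combines 667nm fluorescence intensity with signal-to-noise per printed compound spot.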 Conditions: COS7 cell lysate, fluorescence, higher = more signal.
Assay [6] is described as follows: probe aLAP1 signal on lysate-treated microarray – cell lysate, small-molecule microarray, COS7 lysate, primary screen (AID 1124).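 Also: lysate comes from COS7 cells expressing LAP1 and is applied at 0.3 µg/mL; score merges spot fluorescence near 667 nm with signal-to-noise over triplicate slides.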 Conditions: probe aLAP1, fluorescence, higher = more signal.
The next assay deals with Sam68 (KHDRBS1). Briefly: compounds binding KHDRBS1 protein – biochemical, small-molecule microarray, 635 nm fluorescence, primary screen (AID 1125).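 Also: score merges 667 nm channel intensity with signal to noise over triplicate slides.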 Conditions: higher = more signal.
Assay [7] concerns Chordin-like protein 2 (CHRDL2). Briefly: compounds binding chordin-like 2 – biochemical, small-molecule microarray, 635 nm fluorescence, primary screen (AID 1126).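 Also: printed compound slides probed with Chrdl2 protein at 4 µg/mL for 1 h at 4 C; score merges 667 nm emission intensity with signal to noise over three replicate slides.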 Particulars: fluorescence 635 nm, higher = more signal.
Assay [8] concerns the target Concanavalin-A (Canavalia ensiformis) (UniProt P02866). Briefly: compounds binding concanavalin A lectin – biochemical, small-molecule microarray, Alexa647 label, 635 nm, artefact control for SMM control protein annotation, primary screen (AID 1127).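 Also: z combines 667 nm emission intensity with signal-to-noise across three replicate slides.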 Conditions: ConA-A647 binding fluorescence, higher = more signal.
The nature of assay [9]: compounds binding Alexa647 anti-His antibody – biochemical, small-molecule microarray, 635 nm fluorescence, artefact control for SMM control protein annotation, primary screen (AID 1128).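 Also: score merges feature fluorescence with signal-to-noise for each printed compound spot.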 Conditions: higher = more signal.
Assay [10] has as its system Human papillomavirus type 1a E7 protein (residues 1-88). Briefly: HPV1a E7 small-molecule binders, primary screen, biochemical, small-molecule microarray, residues 1-88, 635 nm (AID 1129). Particulars: small-molecule microarray binding, fluorescence 635 nm; higher = more signal.
Assay [11] concerns the target Focal adhesion kinase 1 (Homo sapiens) (UniProt Q05397). Briefly: PTK2 protein binding on printed compound slides – biochemical, small-molecule microarray, 635/667 nm fluorescence, BSA, DTT, primary screen (AID 1130).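 Also: composite of spot emission at 667 nm and signal to noise over triplicate slides.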 Particulars: 635 nm fluorescence, higher = more signal.
In assay [12] the test system is Fibrinogen (Alexa647-labelled). Briefly: Alexa647-fibrinogen binding to printed small molecules – biochemical, small-molecule microarray, 635/667 nm fluorescence, artefact control for SMM control-protein annotation, profiling panel (AID 1131).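 Also: z-score merges 667 nm fluorescence with per-spot signal-to-noise over triplicate slides.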 Conditions: fibrinogen-A647 binding fluorescence, higher = more signal.
In assay [13] the target is Follistatin (Homo sapiens) (UniProt P19883). Briefly: FST protein binding to printed compounds – biochemical, small-molecule microarray, 635/667 nm fluorescence, primary screen (AID 1132). Conditions: 635 nm fluorescence, higher = more signal.
Sequence of Follistatin (Homo sapiens) (P19883 whole entry, looked up): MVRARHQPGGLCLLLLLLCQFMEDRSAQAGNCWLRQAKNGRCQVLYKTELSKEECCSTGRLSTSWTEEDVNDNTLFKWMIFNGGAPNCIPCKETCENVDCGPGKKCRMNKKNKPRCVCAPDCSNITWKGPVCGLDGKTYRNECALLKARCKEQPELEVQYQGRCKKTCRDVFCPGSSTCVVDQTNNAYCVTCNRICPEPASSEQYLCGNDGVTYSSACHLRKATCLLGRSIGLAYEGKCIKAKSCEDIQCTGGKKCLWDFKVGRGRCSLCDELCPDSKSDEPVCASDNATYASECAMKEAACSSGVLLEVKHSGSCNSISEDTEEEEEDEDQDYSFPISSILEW
For assay [14], the target named is Fibroblast growth factor 2 (Homo sapiens) (UniProt P09038). Briefly: basic fibroblast growth factor binding to printed compounds – biochemical, small-molecule microarray, 635/667 nm fluorescence, primary screen (AID 1133). Particulars: FGF2, fluorescence 635/667, higher = more signal.
Sequence of Fibroblast growth factor 2 (Homo sapiens) (P09038 whole entry, looked up): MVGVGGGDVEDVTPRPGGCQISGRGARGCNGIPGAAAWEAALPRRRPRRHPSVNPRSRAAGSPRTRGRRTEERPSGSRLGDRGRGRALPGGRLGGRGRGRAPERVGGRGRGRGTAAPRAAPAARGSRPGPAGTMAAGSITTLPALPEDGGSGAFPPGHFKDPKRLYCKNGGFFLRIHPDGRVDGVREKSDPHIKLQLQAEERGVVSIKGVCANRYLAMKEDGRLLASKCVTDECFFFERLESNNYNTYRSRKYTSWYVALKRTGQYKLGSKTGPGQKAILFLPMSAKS
Assay [15] is described as follows: JC-1 mitochondrial potential readout, lung cancer cells – cell-based, A549, JC-1 fluorescence, basal, 24 h, 100 nL, profiling panel (AID 1138).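 Also: A549 lung adenocarcinoma cells under basal conditions with no added stimulus; test concentration not given here.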 Particulars: higher = more signal.
Another assay concerns Lefty1. Briefly: Lefty1 protein binding to printed compounds – biochemical, small-molecule microarray, 635/667 nm fluorescence, primary screen (AID 1139). Particulars: fluorescence 635/667, higher = more signal.
In assay [16] the test system is wheat germ agglutinin (Triticum aestivum), Alexa647-labelled. Briefly: Alexa647-WGA lectin binding to printed small molecules – biochemical, small-molecule microarray, 635/667 nm fluorescence, artefact control for SMM control-protein annotation, profiling panel (AID 1140).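 Also: score merges 667 nm feature emission with signal to noise over triplicate slides.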 Conditions: WGA-A647 binding, 635 nm fluorescence, higher = more signal.
Assay [17] has as its target Luciferin 4-monooxygenase (Photinus pyralis) (UniProt P08659). Briefly: inhibition of purified Photinus pyralis luciferase – biochemical, luminescence, purified enzyme, 2006 set, primary screen (AID 1141).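 Also: cell-free assay with purified firefly luciferase at 100 ng per well in PBS; test concentration not given here.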 Particulars: purified firefly luciferase, SteadyGlo luminescence, 30 min; higher = more signal, called active from +8 up or from −8 down.

Sequence of Concanavalin-A (Canavalia ensiformis) (P02866 whole entry, looked up): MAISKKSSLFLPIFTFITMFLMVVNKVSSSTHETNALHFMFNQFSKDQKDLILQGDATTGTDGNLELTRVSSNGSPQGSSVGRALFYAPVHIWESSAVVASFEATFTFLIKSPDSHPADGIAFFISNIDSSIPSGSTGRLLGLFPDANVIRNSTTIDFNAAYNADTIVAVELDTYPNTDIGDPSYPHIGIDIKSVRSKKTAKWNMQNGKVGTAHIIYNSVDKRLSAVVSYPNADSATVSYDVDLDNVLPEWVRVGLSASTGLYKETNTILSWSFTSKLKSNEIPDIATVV
Sequence of Focal adhesion kinase 1 (Homo sapiens) (Q05397 whole entry, looked up): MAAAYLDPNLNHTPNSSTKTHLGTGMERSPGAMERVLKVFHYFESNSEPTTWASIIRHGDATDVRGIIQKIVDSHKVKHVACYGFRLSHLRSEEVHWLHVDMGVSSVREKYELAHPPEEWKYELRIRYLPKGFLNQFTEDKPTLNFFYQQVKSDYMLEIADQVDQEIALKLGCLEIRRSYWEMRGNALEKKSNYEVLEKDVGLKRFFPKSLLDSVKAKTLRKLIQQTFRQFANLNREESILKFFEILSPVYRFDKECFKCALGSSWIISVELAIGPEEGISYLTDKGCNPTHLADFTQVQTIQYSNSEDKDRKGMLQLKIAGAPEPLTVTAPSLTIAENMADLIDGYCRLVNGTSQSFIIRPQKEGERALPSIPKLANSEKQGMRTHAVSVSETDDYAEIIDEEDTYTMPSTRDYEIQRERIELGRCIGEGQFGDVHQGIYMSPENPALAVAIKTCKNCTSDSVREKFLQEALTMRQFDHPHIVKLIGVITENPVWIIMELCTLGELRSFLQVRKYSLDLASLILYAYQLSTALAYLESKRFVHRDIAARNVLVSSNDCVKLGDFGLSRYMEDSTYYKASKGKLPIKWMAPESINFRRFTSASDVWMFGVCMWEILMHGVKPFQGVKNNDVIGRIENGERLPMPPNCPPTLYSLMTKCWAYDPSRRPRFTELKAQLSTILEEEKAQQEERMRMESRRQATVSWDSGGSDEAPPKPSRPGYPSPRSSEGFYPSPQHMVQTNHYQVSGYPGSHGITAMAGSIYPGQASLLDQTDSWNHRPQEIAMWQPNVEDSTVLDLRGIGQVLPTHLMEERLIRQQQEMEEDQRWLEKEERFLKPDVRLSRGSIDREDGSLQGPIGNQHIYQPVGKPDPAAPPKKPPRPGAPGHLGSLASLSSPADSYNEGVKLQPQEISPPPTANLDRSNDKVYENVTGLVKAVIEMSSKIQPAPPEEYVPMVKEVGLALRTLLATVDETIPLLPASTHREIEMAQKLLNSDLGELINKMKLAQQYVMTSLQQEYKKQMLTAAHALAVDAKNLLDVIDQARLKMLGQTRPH
Sequence of Luciferin 4-monooxygenase (Photinus pyralis) (P08659 whole entry, looked up): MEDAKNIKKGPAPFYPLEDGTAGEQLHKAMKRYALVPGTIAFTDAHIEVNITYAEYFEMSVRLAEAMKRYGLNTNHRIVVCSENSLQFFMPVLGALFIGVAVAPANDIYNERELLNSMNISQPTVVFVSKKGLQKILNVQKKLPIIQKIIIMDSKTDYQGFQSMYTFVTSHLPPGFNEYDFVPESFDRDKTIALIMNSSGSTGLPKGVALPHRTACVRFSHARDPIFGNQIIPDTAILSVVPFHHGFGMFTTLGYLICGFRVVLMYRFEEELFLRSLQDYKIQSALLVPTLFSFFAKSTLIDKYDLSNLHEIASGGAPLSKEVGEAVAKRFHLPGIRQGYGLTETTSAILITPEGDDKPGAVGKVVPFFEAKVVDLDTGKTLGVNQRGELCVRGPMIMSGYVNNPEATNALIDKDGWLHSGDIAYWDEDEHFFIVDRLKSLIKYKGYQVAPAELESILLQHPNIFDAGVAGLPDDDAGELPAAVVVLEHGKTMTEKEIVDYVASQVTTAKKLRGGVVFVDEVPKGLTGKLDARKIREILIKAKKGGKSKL

Turning to `COCCOC(=O)N1C(=O)[C@@]2(c3cc(C#CC4=CCCCC4)ccc31)[C@H](C(=O)NC[C@H](O)c1ccccc1)[C@H]1C(=O)O[C@H](c3ccccc3)[C@H](c3ccccc3)N1[C@@H]2c1ccccc1OCCO`, the composite z-score with Albumin (Bos taurus) is 0.648; in assay [2], 0.315; in [3], -0.0311; in assay [4], 0.358; in assay [5], 1.11; in assay [6] it was 0.474. For the same compound, the composite z-score in the assay on Sam68 (KHDRBS1) was 1.3; in assay [7], 0.239; in assay [8], 1.09; in assay [9], 0.69; in [10] it was 1.17; in [11], 0.985. In addition, the composite z-score in assay [12] was found to be 0.943; in assay [13], 1.34; in assay [14], 0.825; in the assay with Lefty1, 1.09; in [16], 1.09. Also, in assay [1], the composite Z-score was 0.155 (inactive). The values for the z-score in assay [15] and in assay [17] were -1.49 and -0.855 (inactive), respectively.
Consider `CN(C)c1ccc(C(O)C2C=CC3C(=O)NC(=O)C3N2Nc2ccc(Cl)cc2Cl)cc1` (stereo not given), for which the composite z-score in the assay with Albumin (Bos taurus) was 0.667; in [2], 0.0961; in [3], 0.046; in assay [4] it was 0.735; in assay [5] it was 2.51; in assay [6], 0.305. Also, the composite z-score in the assay on Sam68 (KHDRBS1) was 0.708; in [7], -0.0762; in assay [8], 0.332; in assay [9], -0.129; in [10] it was 1.14; in assay [11], 0.155. In addition, the composite z-score in [12] is 0.762; in [13], 1.16; in assay [14] it was -0.785; in the assay with Lefty1, -0.345; in [16], 0.5. In addition, the composite Z-score in [1] was 0.66 (inactive). Besides, the figures for the z-score in [15] and in assay [17] were 0.587 and -0.316 (inactive), respectively.
With `CC(=O)Nc1ccc([C@H]2[C@H](C)CC[C@H]3C(=O)N4[C@@H](CC[C@@H](C)[C@@H]4c4ccc(NC(C)=O)cc4)C(=O)N32)cc1`, the composite z-score with Albumin (Bos taurus) is 0.626; in assay [2], -0.0699; in assay [3], -0.195; in [4], 0.634; in assay [5], 1.24; in [6], 0.264. Moreover, the composite z-score in the assay on Sam68 (KHDRBS1) worked out at 1.31; in [7], 0.378; in assay [8], 1.12; in [9], 2.46; in assay [10] it was 1.16; in assay [11], 0.558. For the same compound, the composite z-score in [12] stood at 0.798; in assay [13] it was 1.19; in assay [14], 1.25; in the assay with Lefty1 it was 1.54; in assay [16], 0.994. Moreover, the composite Z-score in assay [1] is -0.222 (inactive). The z-score was 0.673 in [15] and -0.765 (inactive) in assay [17].
For the compound `N#Cc1ccc(NN2C(C(O)CCc3ccccc3)C=CC3C(=O)N(c4ccccc4)C(=O)C32)cc1` (stereo not given), the composite z-score in the assay with Albumin (Bos taurus) stood at 1.06; in assay [2], 0.123; in assay [3], 0.0532; in [4] it was 0.745; in assay [5], 2.21; in [6], 0.647. Further, the composite z-score in the assay on Sam68 (KHDRBS1) is 0.924; in assay [7], -0.794; in [8], 0.831; in assay [9], 1.31; in assay [10], 1.08; in assay [11] it was 0.945. Further, the composite z-score was 0.846 in [12]; 0.353 in assay [13]; -0.431 in assay [14]; -0.85 in the assay on Lefty1; 1.34 in assay [16]. Moreover, the composite Z-score in assay [1] is 0.265 (inactive). The z-score in assay [15] was -0.3; in [17], -0.98 (inactive).
As to `C=CCC(OC(C)=O)[C@@H]1[C@@H](N(Cc2ccc(-c3ccccc3)cc2)C(=O)c2ccc(C)cc2)c2cc(OCCCO)ccc2N1C(=O)c1ccc(-c2ccccc2)cc1` (stereo not given in full), the composite z-score with Albumin (Bos taurus) was 0.101; in [2], -0.0933; in assay [3] it was -0.0664; in assay [4], -0.102; in assay [5], 0.23; in assay [6], 0.232. In addition, the composite z-score was -0.0015 in the assay on Sam68 (KHDRBS1); -0.0151 in assay [7]; -0.925 in assay [8]; -0.958 in [9]; 0.438 in [10]; 0.248 in [11]. The composite z-score was -0.195 in assay [12]; 0.217 in [13]; 0.0217 in assay [14]; -0.166 in the assay with Lefty1; 0.258 in assay [16]. Besides, the composite Z-score in [1] is 0.451 (inactive). The z-score is 2.98 in [15] and -1.81 (inactive) in assay [17].
For `COc1ccc(-c2ccccc2[C@@H]2N[C@H](C(=O)O)CC[C@H]2C)cc1`, the composite z-score in the assay with Albumin (Bos taurus) is -0.497; in assay [2] it was -0.0647; in assay [3] it was -0.131; in assay [4] it was 0.0441; in assay [5], 0.711; in assay [6] it was -0.423. Moreover, the composite z-score in the assay with Sam68 (KHDRBS1) was 0.297; in [7] it was 0.456; in [8], 0.301; in assay [9], 0.351; in assay [10], 0.449; in assay [11], 0.671. The composite z-score in assay [12] was 0.0159; in assay [13], 0.107; in assay [14], 0.364; in the assay with Lefty1 it was 0.404; in [16], -0.361. In addition, the composite Z-score in [1] is 0.3 (inactive). In addition, the values for the z-score in assay [15] and in assay [17] were -0.568 and -0.739 (inactive), respectively.
